Among all 1,300 compounds or so, about 270 (21%) were called active. The rule behind the calls is not given here. These entries were drawn from the full list. Measured potencies and affinities stand elsewhere.
assay: cytotoxicity in parental SK-MEL-5 melanoma cells – cell-based, CellTiter-Glo, cherry-picked, set 3, orthogonal assay for MITF inhibitor project, dose response (AID 493240); details: SK-MEL-5 viability, ATP luminescence (CellTiter-Glo), 24 h; series mostly up to 35 µM; activity change, negative = viability loss: at the top concentration

SMILES	activity change, negative = viability loss
CCCOC(=O)c1ccc(NC(=O)C2CCCO2)cc1 (stereo not drawn)	11.9% (inactive)
CCOc1ccc(NC(=O)Nc2cccc(C(=O)O)c2)cc1	-24.5% (inactive)
O=C(Nc1nnc(Cc2ccccc2)s1)c1ccccc1	10% (inactive)
Cc1ccc(O)c(NC(=O)c2ccc3c(c2)C(=O)N(CC(C)C)C3=O)c1	-15.1% (inactive)
CCN(CC)C(=O)CCCOc1ccc(Cl)cc1Cl	-3.19% (inactive)
O=C(O)c1cccc(N/N=C/c2cccs2)c1	-4.73% (inactive)
N#Cc1cc2c(nc1SC1CC(=O)N(c3ccccc3)C1=O)CCC2 (stereo not drawn)	-10.3% (inactive)
CCOC(=O)c1nnn(-c2ccc([N+](=O)[O-])cc2[N+](=O)[O-])c1C	-37.1% (inactive)
Cc1ccc2nc3cc([N+](=O)[O-])cc([N+](=O)[O-])c3cc2c1	-29.9% (inactive)
COc1ccc(Nc2oc(-c3ccc(OC)cc3)nc2C#N)cc1	8.58% (inactive)
Cc1cccc(-c2nc(C#N)c(NCc3ccco3)o2)c1	11.6% (inactive)
COC(=O)c1c(C)[nH]c(/C=N/Nc2ccccc2)c1C	-6.74% (inactive)
OCCNc1c2ccccc2nc2c(F)c(F)c(F)c(F)c12	-36.1% (inactive)
FC(F)(F)Oc1ccc(-c2cn3cccnc3n2)cc1	-0.472% (inactive)
COc1ccc(NC(=O)Nc2ccc(F)c(F)c2)c(OC)c1	4.2% (inactive)
Cc1ccc(-c2c[n+](Cc3cccc(Cl)c3)c3n2CCC3)cc1	-18.5% (inactive)
Cc1ccc(-c2c[n+](Cc3ccc(Cl)cc3)c3n2CCC3)cc1	-25.2% (inactive)

SMILES	activity change, negative = viability loss
CC1CC(C)C[N+](=C2C=C(N3CCCC3)CC(C)(C)C2)C1 (stereo not drawn)	-40.1% (inactive)
COc1ccc(-c2noc(-c3cccs3)n2)cc1OC	4.3% (inactive)
O=C(Nc1cccnc1Cl)c1cc(-c2ccco2)on1	-0.292% (inactive)
CCN(CC)S(=O)(=O)c1ccc(N2CCCC2)c(NC(=O)c2ccc([N+](=O)[O-])o2)c1	-23.8% (inactive)
CSc1nc(N)n2nc(-c3ccccc3)cc2n1	-39.1% (inactive)
COc1ccc(C(NC(C)=O)c2ccc3cccnc3c2O)c(OC)c1 (stereo not drawn)	-15.9% (inactive)
C(=N\Nc1cc(N2CCCCC2)ncn1)/c1ccco1	7.34% (inactive)
CC(=O)c1sc(N/N=C\c2ccc(N(C)C)cc2)nc1C	6.94% (inactive)
COc1ccc(-c2csc(N(C)C(=O)c3ccco3)n2)cc1	-3.54% (inactive)
Cc1csc(N/N=C/c2ccc([N+](=O)[O-])cc2)n1	-1.39% (inactive)
CCOc1ccc(C(=O)N2CCc3ccccc32)cc1	13.3% (inactive)
CC(=O)Oc1ccc(C)cc1-n1nc2ccccc2n1	-20.8% (inactive)
CC(=O)Cn1ncc(Br)c(Br)c1=O	-30.7% (inactive)
O=C(CCCN1C(=O)S/C(=C\c2ccccc2)C1=O)NNC(=O)c1ccccc1O	-13.1% (inactive)
O=C(CCCCl)NC(=S)Nc1ccc(N2CCOCC2)cc1	-8.43% (inactive)
N/C(=N\OC(=O)Cc1cccs1)c1ccccc1	0.942% (inactive)

Reference: PubChem BioAssay AID493240 (Broad Institute, 2011)
